# The campaign covered roughly 310,000 compounds. About 14,000 (4.5%) showed an effect of 50% or more. The effect is printed as a negative number. For the sample, strong results were picked, then their nearest neighbours and some compounds at random.
# Target: human ether-à-go-go-related gene (hERG) potassium channel (human, UniProt Q12809)
# Test: primary screen, population patch clamp on CHO cells stably expressing hERG; higher = less effect of the substance
# 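Note: peak tail current of the secondary pulse compared with the same well before compound.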
# human ether-à-go-go-related gene (hERG) potassium channel, sequence (Q12809 whole entry, looked up): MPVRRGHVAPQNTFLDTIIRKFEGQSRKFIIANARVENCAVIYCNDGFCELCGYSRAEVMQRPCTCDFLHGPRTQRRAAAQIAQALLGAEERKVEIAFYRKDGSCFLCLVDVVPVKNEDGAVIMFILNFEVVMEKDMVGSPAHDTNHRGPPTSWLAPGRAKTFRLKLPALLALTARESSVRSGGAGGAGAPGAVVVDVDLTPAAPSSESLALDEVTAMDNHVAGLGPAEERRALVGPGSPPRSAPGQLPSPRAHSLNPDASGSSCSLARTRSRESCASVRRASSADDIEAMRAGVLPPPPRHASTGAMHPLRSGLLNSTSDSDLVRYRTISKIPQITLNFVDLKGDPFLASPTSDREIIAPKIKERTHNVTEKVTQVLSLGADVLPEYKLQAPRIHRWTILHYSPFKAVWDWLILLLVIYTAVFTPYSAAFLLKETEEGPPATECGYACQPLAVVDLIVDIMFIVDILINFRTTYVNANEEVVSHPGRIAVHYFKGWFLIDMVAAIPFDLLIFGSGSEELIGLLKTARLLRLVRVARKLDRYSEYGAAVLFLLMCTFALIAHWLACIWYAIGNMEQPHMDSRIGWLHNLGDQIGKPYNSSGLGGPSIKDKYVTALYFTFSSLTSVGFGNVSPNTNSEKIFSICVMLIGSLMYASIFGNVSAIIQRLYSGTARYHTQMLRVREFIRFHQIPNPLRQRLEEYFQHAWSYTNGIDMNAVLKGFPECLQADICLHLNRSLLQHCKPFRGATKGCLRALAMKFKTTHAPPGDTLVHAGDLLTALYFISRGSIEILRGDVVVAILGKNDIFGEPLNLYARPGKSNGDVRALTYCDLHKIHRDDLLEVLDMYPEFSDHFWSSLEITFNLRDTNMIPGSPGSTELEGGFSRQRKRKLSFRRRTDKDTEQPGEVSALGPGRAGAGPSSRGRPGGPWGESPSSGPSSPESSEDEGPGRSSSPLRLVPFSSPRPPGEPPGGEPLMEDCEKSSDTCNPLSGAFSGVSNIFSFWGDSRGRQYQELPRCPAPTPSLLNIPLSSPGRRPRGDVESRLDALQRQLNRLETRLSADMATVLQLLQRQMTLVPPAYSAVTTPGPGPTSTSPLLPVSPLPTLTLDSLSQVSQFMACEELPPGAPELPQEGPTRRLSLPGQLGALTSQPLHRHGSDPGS
row,SMILES,"hERG current change (%, negative = inhibition) at 10uM"
1,O=C(CN1C2CCCC1CC(NC(=O)c1ccccc1)C2)NC1CC1 (stereo not drawn),26.9%
2,O=C(CSc1ccccc1)N1CCN(C(=O)c2ccco2)CC1,-10.1%
3,O=C(c1ccc(F)cc1)C(Cc1ccccc1)N1CCCCC1 (stereo not drawn),1.82%
4,CC(C)(C)C(=O)Nc1nc2c(s1)CN(Cc1ccccc1)CC2,14.2%
5,Cc1cccn2c(=O)c3cc(C(=O)NC4CCCC4)n(C)c3nc12,1.13%
6,O=C(NCc1ccco1)c1noc2c1CCCC2,-3.59%
7,CCCCNC(=O)Nc1c(C(=O)OCC)[nH]c2ccccc12,6.83%
8,CCC(CC(C)(C)O)C(=O)NNC(=S)Nc1ccccc1 (stereo not drawn),5.73%
9,COc1ccc(C(=O)Nc2nc(C)c(C(C)=O)s2)cc1S(=O)(=O)N1CCOCC1,0.765%
10,CC(C)(C)c1nnc(NS(C)(=O)=O)s1,8.21%
11,Cc1cc(C(F)(F)F)nn1C(=O)c1cccnc1Cl,-5.15%
12,Cc1cc(NC(=O)c2ccccc2)sc1C,5.55%
13,N#Cc1nc(-c2ccc([N+](=O)[O-])cc2)oc1N1CCCCC1,14.5%
14,COc1ccc(S(=O)(=O)N2CCCC(C(=O)N3CCCC3)C2)cc1OC (stereo not drawn),4.14%
15,Cc1ccc(C(=O)Nc2ccccc2N2CCOCC2)cc1S(=O)(=O)N1CCOCC1,-55.3%
16,O=C(c1cccs1)N1CCC(c2ccccc2)C1 (stereo not drawn),-1.16%
17,CCCc1cc(N2CCCC(C(=O)NCC)C2)n2ncnc2n1 (stereo not drawn),-27.3%
18,Cc1ccc(NC(=O)Cn2c(/C=C/c3ccccc3)nc3ccccc32)cc1C,-0.723%
19,NS(=O)(=O)c1ccc(NC(=O)COC(=O)c2ccc3c(c2)OCCO3)cc1,24%
20,CC12CCC(=O)N1C(C(=O)OCC(=O)Nc1cccc(S(=O)(=O)N3CCCCCC3)c1)CS2 (stereo not drawn),-86.8%
21,Cc1ccc(C(=O)N/N=C\c2ccc(OC(=O)c3cccc(F)c3)cc2)cn1,11%
22,COCCn1c(SCC(=O)Nc2ccccc2OC)nnc1-c1ccco1,-13.6%
23,O=C(NCc1ccc(OC(F)(F)F)cc1)C1CC(c2ccccc2[N+](=O)[O-])=NO1 (stereo not drawn),-68.3%
24,Cc1ccc(NC(=O)CSc2nnc(C)n2-c2ccccc2)cc1,-3.7%

row,SMILES,"hERG current change (%, negative = inhibition) at 10uM"
1,Cc1ccc(-c2nc(CN3CCCCC3CCN3CCCC3=O)c(C)o2)o1 (stereo not drawn),-51.5%
2,Cc1ccc2cc(CNC(C)C)c(=O)[nH]c2c1,-9.38%
3,CCCn1nc(C(=O)NNC(=O)CCCOc2ccc(OC)cc2)c2ccccc2c1=O,-8.53%
4,COc1ccc(-n2c(=O)c3c4c(sc3n(CC(=O)NCc3ccco3)c2=O)CCC4)c(OC)c1,-4.75%
5,Cc1nn(C(C)C)c(C)c1CN1CCC(C(=O)Nc2cccc(-c3cccc(F)c3)c2)CC1,-67.8%
6,CC(C)N(CCNC(=O)c1nn(Cc2ccccc2)c(=O)c2ccccc12)C(C)C,-66.1%
7,CCCCC(C(=O)O)C(C)CC(=O)NNC(=O)c1ccco1 (stereo not drawn),13.2%
8,O=[N+]([O-])c1cccc(S(=O)(=O)Nc2ccc(S(=O)(=O)N3CCCC3)cc2)c1,2.95%
9,O=C(NCc1cccnc1)c1ccc(NC(=O)c2ccc([N+](=O)[O-])cc2)cc1,9.09%
10,CC(C)(C)C1CCC(=NNC(=O)CN(c2ccccc2)S(=O)(=O)c2ccccc2[N+](=O)[O-])CC1 (stereo not drawn),6.69%
11,CC(C)c1nnc(NC(=O)CC(C)c2ccccc2)s1 (stereo not drawn),1.39%
12,CC(=O)O.CN1CCCC(CN2c3ccccc3Sc3ccccc32)C1 (stereo not drawn),-28.4%
13,COc1cc(OC)nc(Oc2cc(/C=N/O)ccc2OC)n1,0.516%
14,COc1ccccc1CNC(=O)c1cc(C)nn1-c1ccccc1,1.87%
15,CC(C)(C)c1ccc(-n2ncc3c2CCCC3NC(=O)C2(C(N)=O)CC2)cc1 (stereo not drawn),-29.1%
16,COc1ccc(N2CCN(C(=O)CSc3ncccc3-c3nc4ccccc4[nH]3)CC2)cc1,-53.4%
17,Cc1ccc(CNC(=O)CCn2nc(-c3ccc(Cl)cc3)ccc2=O)cc1,-35.3%
18,CC(C)Cn1c(=O)c2c(nc3n2CCCN3Cc2ccccc2)n(C)c1=O,-50%
19,O=C1NCC(COc2ccc(Cl)cc2)O1 (stereo not drawn),48.4%
20,CCCCNC(=O)N1CCN(C/C=C/c2ccccc2)CC1,-29.9%
21,CCOC(=O)C1CCCN(Cc2nc(N)nc(Nc3ccc(Cl)cc3)n2)C1 (stereo not drawn),-79%
22,CCCCCN(C(=O)CCC(=O)OCC(=O)N(CC#N)c1ccccc1)c1c(N)n(CCCC)c(=O)[nH]c1=O,-0.196%
23,Cc1ccc(C)c(-n2c(C)cc(/C=N/NC(=O)c3c(C)nc4cc(C)ccn34)c2C)c1,-0.122%
24,COc1ccc(-c2cc(C(=O)N3CCCC3)c3ccccc3n2)cc1,-2.31%
